In PubChem BioAssay (NCATS):
Several values for one entry are separate records, joined by “and”; a condition that tells them apart may be missing. Identical values can stand only once. Inconclusive results are not listed. Activity calls are given as the source filed them. Unless noted, calls come from the whole dose curve.

Experiments:
[1] = molecular target: Bile acid receptor (Homo sapiens) (UniProt Q96RI1); experiment: qHTS assay for small molecule antagonists of farnesoid X receptor signaling (AID 588526); note: potency is the fitted concentration of half-maximal effect; for activity change, negative = inhibition: % is set by controls: 0 for no effect and ±100 for the full control effect
Chain of Bile acid receptor (Homo sapiens) (Q96RI1 whole entry, looked up): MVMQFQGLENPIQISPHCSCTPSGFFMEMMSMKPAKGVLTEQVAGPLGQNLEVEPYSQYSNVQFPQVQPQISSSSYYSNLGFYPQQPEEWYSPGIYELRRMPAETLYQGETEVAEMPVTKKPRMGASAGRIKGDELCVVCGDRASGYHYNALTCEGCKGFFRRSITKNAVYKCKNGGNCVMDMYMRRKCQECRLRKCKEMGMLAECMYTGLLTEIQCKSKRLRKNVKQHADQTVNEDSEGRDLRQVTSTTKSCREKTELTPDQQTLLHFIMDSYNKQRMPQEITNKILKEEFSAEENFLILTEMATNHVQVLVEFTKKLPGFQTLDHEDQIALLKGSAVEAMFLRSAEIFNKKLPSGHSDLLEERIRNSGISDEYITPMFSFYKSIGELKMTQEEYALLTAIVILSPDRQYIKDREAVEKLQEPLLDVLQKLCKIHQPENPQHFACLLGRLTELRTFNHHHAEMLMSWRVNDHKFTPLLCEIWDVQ
How it was run: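 Antagonist mode: titrated compounds tested against chenodeoxycholic acid stimulation (normalized to 50 uM CDCA and DMSO) in GeneBLAzer HEK293T cells for 16 h. Beta-lactamase read by CCF4 fluorescence; IC50 from Hill fits.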

[2] = qHTS assay for small molecule antagonists of peroxisome proliferator-activated receptor delta signaling (AID 588535; active = well fitted inhibition curve with a large enough effect in the signal ratio, with a control signal flat, not every such curve was filed as active; the % refers to the signal ratio;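 for max response: cells co-treated with a PPAR-delta agonist as stimulator during compound exposure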); details: HEK293T PPARd-UAS-bla, beta-lactamase FRET ratio, 18 h; 460 nm channel
How it was run: (§1)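 Antagonist-mode beta-lactamase reporter (GeneBLAzer PPAR-delta-UAS-bla) in HEK293T cells, 2% charcoal/dextran FBS, 4000 cells/well. Compound titrations, 18 h at 37 C; CCF4 ratio read, IC50 and efficacy from Hill fits.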

[3] = molecular target: Peroxisome proliferator-activated receptor delta (Homo sapiens) (UniProt Q03181); experiment: as above
Chain of Peroxisome proliferator-activated receptor delta (Homo sapiens) (Q03181 whole entry, looked up): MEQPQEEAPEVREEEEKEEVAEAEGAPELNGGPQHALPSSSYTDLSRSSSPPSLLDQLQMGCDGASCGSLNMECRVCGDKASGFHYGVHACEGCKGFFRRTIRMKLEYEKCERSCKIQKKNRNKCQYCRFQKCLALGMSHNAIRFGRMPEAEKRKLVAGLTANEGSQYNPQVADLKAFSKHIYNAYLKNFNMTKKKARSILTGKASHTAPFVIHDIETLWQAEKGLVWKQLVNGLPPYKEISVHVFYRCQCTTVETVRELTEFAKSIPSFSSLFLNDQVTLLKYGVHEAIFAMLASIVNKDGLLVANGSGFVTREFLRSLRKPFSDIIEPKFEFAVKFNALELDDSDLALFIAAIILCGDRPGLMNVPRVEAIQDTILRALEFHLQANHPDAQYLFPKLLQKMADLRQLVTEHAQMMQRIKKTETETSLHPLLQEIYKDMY
How it was run: as §1

[4] = molecular target: Peroxisome proliferator-activated receptor gamma (Homo sapiens) (UniProt P37231); experiment: qHTS assay for small molecule agonists of peroxisome proliferator-activated receptor gamma signaling (AID 588536; active = well fitted curve in the direction sought with a large enough effect in the signal ratio, with a control signal flat, not every such curve was filed as active; the % refers to the signal ratio;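 note: 0% = DMSO basal wells and 100% = rosiglitazone at 2 µM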)
Chain of Peroxisome proliferator-activated receptor gamma (Homo sapiens) (P37231 whole entry, looked up): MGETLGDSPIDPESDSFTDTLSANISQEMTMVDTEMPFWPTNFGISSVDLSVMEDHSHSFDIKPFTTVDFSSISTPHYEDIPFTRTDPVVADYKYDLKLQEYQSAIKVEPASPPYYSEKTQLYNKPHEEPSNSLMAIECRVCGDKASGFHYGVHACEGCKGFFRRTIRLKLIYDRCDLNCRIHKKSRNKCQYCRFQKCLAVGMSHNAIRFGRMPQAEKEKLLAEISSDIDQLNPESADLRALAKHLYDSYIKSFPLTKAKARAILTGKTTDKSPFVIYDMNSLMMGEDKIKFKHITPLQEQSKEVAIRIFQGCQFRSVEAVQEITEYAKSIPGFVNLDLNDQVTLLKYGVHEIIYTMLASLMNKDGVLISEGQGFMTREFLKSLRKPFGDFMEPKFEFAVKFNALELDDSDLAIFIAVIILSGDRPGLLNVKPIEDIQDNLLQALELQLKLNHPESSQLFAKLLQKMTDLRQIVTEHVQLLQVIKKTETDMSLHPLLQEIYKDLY
How it was run: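 HEK293 UAS-bla reporter line, 1% charcoal/dextran FBS; titration, 16 h, 37 C; CCF4 loading 2 h RT; fluorescence 460/530 nm. Normalized to rosiglitazone 2 uM = 100%, DMSO = 0%.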

[5] = molecular target: Peroxisome proliferator-activated receptor gamma (Homo sapiens) (UniProt P37231); experiment: qHTS assay for small molecule antagonists of peroxisome proliferator-activated receptor gamma signaling (AID 588537; active = well fitted inhibition curve with a large enough effect in the signal ratio, with a control signal flat, not every such curve was filed as active; the % refers to the signal ratio; note: potency is the fitted concentration of half-maximal effect)
How it was run: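 PPARγ-UAS-bla HEK293 cells (3000/well) in 1% charcoal/dextran-stripped FBS are treated with compound, then stimulated with 50 nM rosiglitazone for 16 h at 37 °C. Read-out is CCF4 β-lactamase fluorescence after 2 h at RT. IC50 comes from Hill fits normalised to rosiglitazone and DMSO.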

[6] = molecular target: Vitamin D3 receptor (Homo sapiens) (UniProt P11473); experiment: qHTS assay for small molecule antagonists of vitamin D receptor signaling (AID 588541);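 note: receptor activated by calcitriol during compound treatment; % is set by controls: 0 for no effect and ±100 for the full control effect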
Chain of Vitamin D3 receptor (Homo sapiens) (P11473 whole entry, looked up): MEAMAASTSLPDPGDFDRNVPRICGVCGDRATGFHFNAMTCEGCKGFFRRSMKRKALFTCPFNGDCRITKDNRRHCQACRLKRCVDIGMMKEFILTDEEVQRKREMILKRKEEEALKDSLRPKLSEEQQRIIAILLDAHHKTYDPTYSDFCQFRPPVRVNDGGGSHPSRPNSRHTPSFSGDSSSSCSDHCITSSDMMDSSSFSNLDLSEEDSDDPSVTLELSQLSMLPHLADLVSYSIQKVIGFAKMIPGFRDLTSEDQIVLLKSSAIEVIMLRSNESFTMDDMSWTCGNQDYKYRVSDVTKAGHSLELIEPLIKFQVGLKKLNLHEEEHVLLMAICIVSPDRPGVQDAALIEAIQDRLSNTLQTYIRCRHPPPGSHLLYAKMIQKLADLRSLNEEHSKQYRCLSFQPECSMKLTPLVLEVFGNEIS
How it was run: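 VDR-UAS-bla HEK293T cells in 2% charcoal-stripped FBS were stimulated with 1-alpha,25-dihydroxyvitamin D3 (3 nM final) plus compound for 16 h at 37 C. The beta-lactamase CCF4 readout was normalized to 50 nM agonist and DMSO, and Hill fits gave IC50.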

[7] = qHTS assay for small molecule agonists of retinoid X receptor alpha signaling (AID 588544); details: HEK293T RXRa-UAS-bla, beta-lactamase reporter, 18 h; 530 nm emission; note: potency is the fitted concentration of half-maximal effect;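 for activation: 0% = DMSO basal wells and 100% = reference agonist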
[8] = molecular target: Retinoic acid receptor RXR-alpha (Homo sapiens) (UniProt P19793); experiment: as above
Chain of Retinoic acid receptor RXR-alpha (Homo sapiens) (P19793 whole entry, looked up): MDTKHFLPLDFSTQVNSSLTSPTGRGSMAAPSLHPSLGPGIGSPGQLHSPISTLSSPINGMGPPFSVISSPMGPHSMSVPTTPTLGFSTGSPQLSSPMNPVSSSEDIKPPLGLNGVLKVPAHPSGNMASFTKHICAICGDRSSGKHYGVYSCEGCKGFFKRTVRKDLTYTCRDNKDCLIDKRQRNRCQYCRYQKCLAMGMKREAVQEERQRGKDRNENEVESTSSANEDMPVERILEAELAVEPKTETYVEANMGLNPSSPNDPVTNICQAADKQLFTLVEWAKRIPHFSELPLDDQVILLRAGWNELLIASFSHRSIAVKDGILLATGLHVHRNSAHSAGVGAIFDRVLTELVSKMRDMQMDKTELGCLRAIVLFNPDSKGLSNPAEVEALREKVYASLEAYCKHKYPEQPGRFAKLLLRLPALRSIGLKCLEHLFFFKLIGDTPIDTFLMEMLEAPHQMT

[9] = qHTS assay for small molecule activators of the nuclear factor-kappa B (NF-kB) signaling pathway (AID 651749; active = well fitted activation curve with a large enough effect in the signal ratio; the % refers to the signal ratio; note: potency is the fitted concentration of half-maximal effect; for activation: % of control where 0% means no effect); details: NF-kB-bla ME-180 cells, beta-lactamase FRET ratio, 16 h; activation: stronger effect = higher value
How it was run: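 NF-kB-bla ME-180 cells carrying a beta-lactamase reporter under an NF-kB response element, 2,000 cells/well, exposed to compound for 16 hr at 37C; FRET-based beta-lactamase fluorescence read-out of pathway activation.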

[10] = NFAT Signaling Pathway (AID 444; active = well fitted curve in either direction with a large enough effect, not every such curve was filed as active;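 note: carbachol stimulus at about its EC50 of 1 µM final; % is set by controls: 0 for no effect and ±100 for the full control effect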); details: Jurkat NFAT-bla M1, carbachol, beta-lactamase ratio, 5 h; at 17.2 µM (top of the series) unless noted
How it was run: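 Jurkat cells with NFAT-driven β-lactamase reporter and co-expressed M1 receptor, stimulated with carbachol (final 1 uM, ~EC50), compound titration, 5 h at 37 °C. CCF4 loaded 1 h at RT; 460/530 nm ratio gave %activity and AC50.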

[11] = molecular target: Androgen receptor (Homo sapiens) (UniProt P10275); experiment: qHTS assay for small molecule agonists of androgen receptor signaling (AID 588515; active = well fitted curve in the direction sought with a large enough effect in the signal ratio, with a control signal flat; the % refers to the signal ratio; note: % is set by controls: 0 for no effect and ±100 for the full control effect); details: AR-UAS-bla HEK293, beta-lactamase ratio, agonist 16 h; stronger effect = higher value
Chain of Androgen receptor (Homo sapiens) (P10275 whole entry, looked up): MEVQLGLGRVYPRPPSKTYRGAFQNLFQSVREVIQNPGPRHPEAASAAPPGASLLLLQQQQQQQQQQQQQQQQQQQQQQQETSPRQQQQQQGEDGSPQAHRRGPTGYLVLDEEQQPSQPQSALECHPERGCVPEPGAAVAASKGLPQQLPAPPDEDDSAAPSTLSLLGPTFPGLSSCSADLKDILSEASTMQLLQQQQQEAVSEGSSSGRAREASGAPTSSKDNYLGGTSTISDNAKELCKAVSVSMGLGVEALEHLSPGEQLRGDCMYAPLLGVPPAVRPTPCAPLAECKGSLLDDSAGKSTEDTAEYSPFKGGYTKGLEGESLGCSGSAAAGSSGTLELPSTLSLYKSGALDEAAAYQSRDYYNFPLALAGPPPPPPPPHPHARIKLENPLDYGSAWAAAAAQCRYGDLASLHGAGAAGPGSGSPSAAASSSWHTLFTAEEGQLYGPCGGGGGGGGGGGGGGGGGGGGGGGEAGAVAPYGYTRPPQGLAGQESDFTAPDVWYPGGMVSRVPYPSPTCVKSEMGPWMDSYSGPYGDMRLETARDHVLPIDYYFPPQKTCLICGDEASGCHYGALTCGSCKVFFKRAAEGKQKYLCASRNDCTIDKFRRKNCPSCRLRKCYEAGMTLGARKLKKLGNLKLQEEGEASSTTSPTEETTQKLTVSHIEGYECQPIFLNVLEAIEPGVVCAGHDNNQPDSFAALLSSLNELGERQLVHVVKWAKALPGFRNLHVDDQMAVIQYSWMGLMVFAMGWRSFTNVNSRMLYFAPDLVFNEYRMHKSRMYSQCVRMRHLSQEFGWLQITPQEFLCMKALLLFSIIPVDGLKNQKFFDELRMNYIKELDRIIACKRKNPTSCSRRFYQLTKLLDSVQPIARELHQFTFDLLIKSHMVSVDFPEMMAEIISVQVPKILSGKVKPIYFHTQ
How it was run: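 EC50 and efficacy came from Hill fits of titrations (up to 92 uM) normalized to 30 nM R1881 as 100% and DMSO as 0%. Compound exposure was 16 h at 37 C on AR-UAS-bla HEK293 cells, with a 405/460/530 nm CCF4 fluorescence read.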

[12] = qHTS Assay for Identification of Small Molecule Agonists for Hypoxia Response Element Signaling Pathway (AID 914; active = well fitted activation curve with a large enough effect in the signal ratio, with a control signal flat, not every such curve was filed as active; the % refers to the signal ratio; note: % of control where 0% means no effect); details: ME-180 (cervical carcinoma) HRE-bla reporter, beta-lactamase ratio, CoCl2, 17 h; activation: stronger effect = higher value
How it was run: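 A beta-lactamase reporter under hypoxia response element control in ME-180 cells served as the system. Compound titrations plus EC50 CoCl2 ran 17 h at 37 degrees Celsius; AC50 values were fitted from %Activity.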

[13] = qHTS Assay for Identification of Small Molecule Antagonists for Thrombopoietin (TPO) Signaling Pathway (AID 918; active = well fitted curve in the direction sought with a large enough effect; an effect the other way counts as inactive or inconclusive; note: potency is the fitted concentration of half-maximal effect; nearly all actives have a fitted effect of over 60% in size); details: TPO-dependent cell signaling reporter, antagonist mode
How it was run: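 Murine Ba/F3 cells expressing human TPO receptor and a Glycoprotein IIb promoter-luciferase reporter, IL-3-starved overnight, treated with compound plus TPO at EC50 (26 pM final). After 24 h at 37 C, luminescence read to detect inhibitors.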

[14] = molecular target: Muscarinic acetylcholine receptor M1 (Rattus norvegicus) (UniProt P08482); experiment: qHTS Assay for Antagonists of Acetylcholine Muscarinic M1 Receptor: Measurement of IP-One Response (AID 944; active = well fitted curve in the direction sought with a large enough effect; an effect the other way counts as inactive or inconclusive; note: nearly all actives have a fitted effect of over 75% in size)
Chain of Muscarinic acetylcholine receptor M1 (Rattus norvegicus) (P08482 whole entry, looked up): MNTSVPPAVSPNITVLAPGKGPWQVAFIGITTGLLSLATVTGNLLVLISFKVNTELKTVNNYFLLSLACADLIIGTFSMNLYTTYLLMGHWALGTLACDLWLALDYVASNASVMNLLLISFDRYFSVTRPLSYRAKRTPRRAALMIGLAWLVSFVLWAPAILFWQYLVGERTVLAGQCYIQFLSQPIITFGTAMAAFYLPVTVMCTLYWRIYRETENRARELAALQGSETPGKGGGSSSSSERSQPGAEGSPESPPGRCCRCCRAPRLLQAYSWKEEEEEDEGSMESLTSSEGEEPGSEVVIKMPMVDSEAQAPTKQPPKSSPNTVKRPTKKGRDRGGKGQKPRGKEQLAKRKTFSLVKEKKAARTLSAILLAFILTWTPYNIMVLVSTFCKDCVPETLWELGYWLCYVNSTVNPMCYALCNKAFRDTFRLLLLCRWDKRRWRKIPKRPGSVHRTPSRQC
How it was run: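 CHO cells stably expressing rat M1, pretreated 10 min with compound, then stimulated 30 min with carbachol at EC80 (200 nM) in LiCl-containing buffer pH 7.4; IP1 accumulation read by HTRF competition (665/620 nm).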

[15] = qHTS assay to identify small molecules that stimulate interleukin-8 (IL-8) secretion (AID 651758; active = well fitted activation curve with a large enough effect in the signal ratio; the % refers to the signal ratio; note: potency is the fitted concentration of half-maximal effect)
How it was run: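 THP-1 cells (2000/well) exposed to compound 16 h at 37 C; secreted IL-8 then detected by HTRF with cryptate- and XL665-labelled anti-IL-8 antibody pair after 1-3 h at room temperature.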

[16] = molecular target: Estrogen receptor (Homo sapiens) (UniProt P03372); experiment: qHTS assay for small molecule agonists of estrogen receptor alpha signaling (AID 588514);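 note: 0% = vehicle only and 100% = reference agonist; nearly all actives have a fitted effect of over 70% in size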
Chain of Estrogen receptor (Homo sapiens) (P03372 whole entry, looked up): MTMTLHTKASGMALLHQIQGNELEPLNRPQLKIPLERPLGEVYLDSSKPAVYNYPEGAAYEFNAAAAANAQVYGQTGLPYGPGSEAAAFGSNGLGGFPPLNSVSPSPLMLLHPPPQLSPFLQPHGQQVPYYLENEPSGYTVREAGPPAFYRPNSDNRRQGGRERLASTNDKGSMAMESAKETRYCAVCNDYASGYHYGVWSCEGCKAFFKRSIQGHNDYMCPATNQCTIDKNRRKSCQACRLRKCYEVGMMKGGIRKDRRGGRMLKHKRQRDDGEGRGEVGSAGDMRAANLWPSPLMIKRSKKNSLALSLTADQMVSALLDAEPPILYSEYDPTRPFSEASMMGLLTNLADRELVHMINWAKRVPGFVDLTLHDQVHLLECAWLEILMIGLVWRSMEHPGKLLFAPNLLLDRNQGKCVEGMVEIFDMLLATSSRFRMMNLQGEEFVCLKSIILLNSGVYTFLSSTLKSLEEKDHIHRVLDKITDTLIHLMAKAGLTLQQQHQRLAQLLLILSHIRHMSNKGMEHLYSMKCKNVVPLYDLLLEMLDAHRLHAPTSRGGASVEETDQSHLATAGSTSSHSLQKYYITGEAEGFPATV
How it was run: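 ER-alpha-UAS-bla GripTite HEK293 cells, 5000/well in 2% charcoal/dextran-stripped FBS medium, treated with compound titrations 18 h at 37 C. CCF4 beta-lactamase read by fluorescence after 2 h RT; normalised to 20 nM 17-beta-estradiol (100%) and DMSO (0%), Hill fit for EC50 and efficacy.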

With `FC(F)(F)c1ccc(Cl)cc1` the Potency [1] was “inactive”, the max response [2] was -2.48% and -14.3% and the Potency [3] was “inactive”. The Potency [4] was “inactive”, the Potency [5] was “inactive” and the Potency [6] was “inactive”. The max response [7] was -3.02% and -12.4%, the Potency [8] was “inactive” and the activation [9] was 0.334% (inactive) and 1.17% (inactive).

For `CCN(CC)CCN=C(C)c1c(O)n(-c2ccccc2OC)c(=O)[nH]c1=O`, the activity change, negative = inhibition [10] was -15.6% (inactive).

With `Cn1c(O)c(C(=O)c2ccccc2Cl)c(=O)n(C)c1=O` the activity change, negative = inhibition [10] was 6.46% (inactive).

In the case of `Oc1c(Br)c(Br)c(Br)c(Br)c1Br`, the Potency [1] is reported as 28.2 µM (active).

For `O=[N+]([O-])C(Br)Br`, the activation [11] was 6.33% (inactive), the max response [2] was -33.2% and the Potency [3] was “inactive”. The Potency [4] was “inactive”, the Potency [5] was “inactive” and the Potency [6] was “inactive”. The max response [7] was -3.79% and the Potency [8] was “inactive”.

In the case of `CN[C@@H](C)[C@@H](O)c1ccccc1`, the activation [12] is reported as 24.4% (inactive), the Potency [13] is reported as 3.16 µM (active) and the Potency [14] is reported as “inactive”.

In the case of `ClC1=C(Cl)C2(Cl)C3C(Cl)C(Cl)CC3C1(Cl)C2(Cl)Cl` (stereo not given), the activation [11] is reported as -9.52% (inactive), the Potency [6] is reported as “inactive” and the Potency [15] is reported as 42.2 µM (active).

With `c1ccc2cc3c(cc2c1)-c1cccc2cccc-3c12` the max response [7] was 21%, the Potency [8] was 2.82 µM (active) and the Potency [9] was 7.08 µM (active) and 4.47 µM (active).

With `N#CSCSC#N` the Potency [5] was 35.5 µM (active).

With `Clc1ccc(C(c2ccc(Cl)cc2)C(Cl)Cl)cc1` the Potency [16] was “inactive”, the max response [2] was -7.51% and the Potency [3] was “inactive”. For the same compound, the max response [7] was -1.02% and the Potency [8] was “inactive”.
